# Experimental data as given in PubChem BioAssay (Tox21).
# Results filed as inconclusive are left out. A call without a number means that no potency is given here. A number with no mark means an inactive call. Calls of active or inactive are those of the source. Calls come from the whole dose curve; as a rule, active = well fitted cell-killing curve with a large enough effect in the repeat runs; inconclusive = weak or mixed curves; inactive = flat fitted curve, though single readings scatter.
# Assay: qHTS assay to identify small molecule antagonists of the estrogen receptor beta (ER-beta) signaling pathway - cell viability counter screen (AID 1259382); note: nearly all actives have a fitted effect of over 55% in size
# Conditions: ER-beta-UAS-bla HEK293T viability, CellTiter-Glo luminescence, 16 h; series mostly up to 92.4 µM; activity change, negative = cytotoxicity: at the top concentration
# Source text: U.S. Tox21 Program National Center for Advancing Translational Sciences [NCATS] NIH Chemical Genomics Center [NCGC] U.S. Environmental Protection Agency [EPA] National Institutes of Environmental Health Sciences [NIEHS] National Toxicology Program [NTP] U.S. Food and Drug Administration [FDA] Tox21 Assay Overview: Estrogen receptor (ER), a nuclear hormone receptor, plays an important role in development, metabolic homeostasis and reproduction. Two subtypes of ER, ER-alpha and ER-beta, have similar expression patterns with some uniqueness in both types. Endocrine disrupting chemicals (EDCs) and their interactions with steroid hormone receptors like ER causes disruption of normal endocrine function. To identify the compounds that inhibit ER signaling, an ER-beta-UAS-bla GripTite cell line (Life Technologies, Madison, WI, USA) containing a beta-lactamase reporter gene under the control of an UAS response element was used to screen Tox21 10K compound library. The cytotoxicity of the Tox21 compound library against the ER-beta-bla cell line was tested in parallel by measuring the cell viability using CellTiter-Glo assay in the same wells.
# Tox21 Assay Protocol Summary: ER-beta-UAS-bla HEK293T cells were dispensed at 2,000 cells/4 uL of assay medium containing 2% charcoal stripped FBS per well into black wall/clear-bottom 1536-well plates using a Multidrop Combi (ThermoFisher Scientific, Waltham, MA) dispenser. After the assay plates were incubated at a 37C and 5% CO2 for 6 hr, 23 nL of compounds dissolved in DMSO, positive controls or DMSO only was transferred to the assay plate by a Pintool station (Kalypsys, San Diego, CA), followed by addition of 1 uL (1nM as final concentration) of 17-beta-estradiol (E2) in assay medium using a Flying Reagent Dispenser (FRD, Aurora Discovery, San Diego, CA). The plates were incubated at 37C and 5% CO2 for 16 hr. Then 1 uL of LiveBLAzer B/G FRET substrate was added using a Flying Reagent Dispenser, the plates were incubated at room temperature for 2 hours, and fluorescence intensity was measured by an Envision plate reader (PerkinElmer, Shelton, CT). For cell viability readout that measures cytotoxicity, 4 uL/well of CellTiter-Glo reagent was added into the assay plates using a FRD. After 30 min incubation at room temperature, the luminescence intensity in the plates was measured using a ViewLux (PerkinElmer) plate reader.
Structure (SMILES),Potency,"activity change, negative = cytotoxicity"
Oc1cccc(O)c1,inactive,–
Cc1c(N(C)CS(=O)(=O)O)c(=O)n(-c2ccccc2)n1C,inactive,–
Cc1cccc2ccccc12,inactive,–
O=C(O)CN(CC(=O)O)CC(=O)O,inactive,–
NC(=O)N1c2ccccc2C=Cc2ccccc21,inactive,–
COc1ccc(C(=O)c2ccccc2)c(O)c1,inactive,–
Cc1ccc(O)c(-n2nc3ccccc3n2)c1,inactive,–
CCCCCCCCCCCCCC(=O)OC(C)C,inactive,–
CC(C)(C)CC(C)(C)c1ccc(O)c(-n2nc3ccccc3n2)c1,–,-10.8% [at 42.5 µM]
CC(=O)c1ccc(S(=O)(=O)NC(=O)NC2CCCCC2)cc1,inactive,–
COc1cc(O)c(C(=O)c2ccccc2)cc1S(=O)(=O)O,inactive,–
COc1ccc(O)cc1,inactive,–
NC(=O)NO,inactive,–
CCN(CC)CCOC(=O)c1ccc(N)cc1,inactive,–
CCN1CCCC1=O,inactive,–
OCCCc1ccccc1,inactive,–
CC(C)Cc1ccc(C(C)C(=O)O)cc1 (stereo not given),inactive,–
CCOCCO,inactive,–
Cn1cnc2c1c(=O)[nH]c(=O)n2C,inactive,–
N[C@@H](Cc1c[nH]c2ccccc12)C(=O)O,inactive,–

Structure (SMILES),Potency,"activity change, negative = cytotoxicity"
OC[C@@H](O)[C@@H](O)[C@H](O)[C@H](O)CO,inactive,–
CCCCNC(=O)NS(=O)(=O)c1ccc(N)cc1,inactive,–
CC(O)COc1ccccc1 (stereo not given),inactive,–
Nc1cccc(N)c1,inactive,–
O=C(O)CCCCC1CCSS1 (stereo not given),inactive,–
C[C@]12C=CC(=O)C=C1CC[C@@H]1[C@@H]2C(=O)C[C@@]2(C)[C@H]1CC[C@]2(O)C(=O)CO,inactive,–
CC(=O)OC/C=C(C)/C=C/C=C(C)/C=C/C1=C(C)CCCC1(C)C,–,-12.4% [at 42.5 µM]
COc1cc2c(c(OC)c1OC)-c1ccc(OC)c(=O)cc1[C@@H](NC(C)=O)CC2,inactive,–
COC(=O)c1ccc(C=O)cc1,inactive,–
O=C1OC(c2ccc(O)cc2)(c2ccc(O)cc2)c2ccccc21,inactive,–
O=C(OCc1ccccc1)c1ccccc1,inactive,–
CCOC(=O)C(C)(C)Oc1ccc(Cl)cc1,inactive,–
N[C@@H](Cc1c[nH]c2ccc(O)cc12)C(=O)O,inactive,–
C[C@]12CC[C@@H]3c4ccc(O)cc4CC[C@H]3[C@@H]1CCC2=O,inactive,–
COc1cc(C=O)ccc1O,inactive,–
CN(C)C=O,inactive,–
CC(C)(C)NCC(O)c1ccc(O)c(CO)c1 (stereo not given),inactive,–
O=c1c(-c2ccc(O)cc2)coc2cc(O)cc(O)c12,inactive,–
CCc1cc(C(N)=S)ccn1,inactive,–
C[C@]12C[C@H](O)[C@H]3[C@@H](CCC4=CC(=O)CC[C@@]43C)[C@@H]1CC[C@@H]2C(=O)CO,inactive,–
